FBA Mtb inh – inhibitors of M. tuberculosis fructose-bisphosphate aldolase; inhibition, % at 1 µM; AID 588726; 360,000 tested, 2.3% active; purified M. tuberculosis FBA, fluorescence read-out;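 note: 0% = vehicle and 100% = reference inhibitor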
Target sequence (P9WQA3 whole entry, looked up): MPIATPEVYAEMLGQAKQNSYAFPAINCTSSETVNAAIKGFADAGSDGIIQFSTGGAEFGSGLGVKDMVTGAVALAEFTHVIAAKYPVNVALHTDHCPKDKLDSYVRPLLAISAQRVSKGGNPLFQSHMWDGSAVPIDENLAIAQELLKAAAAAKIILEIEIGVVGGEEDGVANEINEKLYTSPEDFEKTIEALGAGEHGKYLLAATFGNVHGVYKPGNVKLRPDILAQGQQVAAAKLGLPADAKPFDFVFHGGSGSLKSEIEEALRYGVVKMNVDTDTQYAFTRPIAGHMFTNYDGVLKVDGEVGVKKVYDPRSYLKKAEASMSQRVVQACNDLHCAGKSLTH
3CLpro inhibitor – SARS-CoV 3CLpro protease inhibition; recombinant SARS-CoV 3CLpro, quenched FRET peptide cleavage; inhibition, % at 6 µM; AID 1706; 290,000 tested, 0.14% active; P0C6X7; in the data active = inhibition above about 12%
GDH-TPI counter-1 – counter-screen for M. tuberculosis FBA inhibitors: GDH-TPI coupled enzymes; GDH-TPI coupled enzyme counterscreen, NADH absorbance; inhibition, % at 4.8 µM; 360,000 tested, 1.2% active; in the data active = inhibition above about 30%;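 note: 0% = DMSO wells and 100% = wells lacking the enzyme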
FadD28 binding – blocks FadD28 binding to the bisubstrate probe; inhibition, % at 12.5 µM; 360,000 tested, 0.22% active; AID 588549; fluorescence polarization; in the data active = inhibition above about 8.5%, passing the limit was not always enough
Mtb BioA inh – blocks M. tuberculosis BioA enzyme activity; purified M. tuberculosis BioA enzyme, plate reader; inhibition, % at 9.99 µM; 360,000 tested, 0.096% active; AID 602481; in the data active = inhibition above about 40%
Mtb FBA confirm – confirmation of M. tuberculosis fructose-bisphosphate aldolase inhibitors; AID 651616; purified M. tuberculosis FBA, fluorescence read-out; 5,600 tested, 78% active; shares compounds with FBA Mtb inh; inhibition, % at 1 µM;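 note: 0% = vehicle wells and 100% = reference inhibitor wells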
GDH-TPI counter-2 – GDH-TPI inhibition counter-screen for FBA inhibitors. AID 652141. inhibition, % at 1 µM. 5,600 tested, 81% active. GDH-TPI coupled enzyme counterscreen, fluorescence. shares compounds with FBA Mtb inh; in the data active = inhibition above about 10%
GDH-TPI DR – GDH-TPI dose response counter-screen for Mtb FBA; 170 tested, 79% active; AID 652145; GDH-TPI coupled enzyme assay, fluorescence, artifact counterscreen; shares compounds with FBA Mtb inh; IC50, µM; call rule not given here
* hit, by the source's call; nt = not tested or not shown; + = active, no number. Most compounds without a hit are left out; they make up all but 3.1% or so of the library. Cut-off read from the data, not from the text of the source, unless noted: active = inhibition above about 27%; inactive = the rest.

SMILES | FBA Mtb inh | 3CLpro inhibitor | GDH-TPI counter-1 | FadD28 binding | Mtb BioA inh | Mtb FBA confirm | GDH-TPI counter-2 | others
O=c1c2ccccc2sc2ccc(NCCCN3CCOCC3)cc12 | 7 | nt | 2 | 1 | -1 | nt | nt
C[C@H](CO)N1C[C@H](C)[C@@H](CN(C)C(=O)Cc2ccccn2)Oc2ncc(C#C[C@@H](C)O)cc2C1=O | nt | nt | nt | nt | -1 | nt | nt
CC(=O)N(C)C[C@H]1Oc2cc(C3=CCCC3)ccc2S(=O)(=O)N([C@@H](C)CO)C[C@H]1C | nt | nt | nt | nt | -1 | nt | nt
O=C(COc1ccc(Br)cc1Cl)NC1CCN(Cc2ccccc2)CC1 | -1 | 0 | 3 | -2 | -1 | nt | nt
Cc1cccn2c(=O)c3cc(C(=O)NCC4CCCO4)n(C)c3nc12 (configuration not stated) | nt | -1 | nt | nt | nt | nt | nt
C=CCOc1ccc(C2C(C#N)=C(N)N(Nc3ccccc3)C3=C2C(=O)CCC3)cc1OC (configuration not stated) | 29* | 4 | 10 | -3 | 1 | 124* | 91*
Cc1ccc(-c2csc(NC(=O)c3cccc([N+](=O)[O-])c3C(=O)O)n2)cc1 | -4 | 10 | -3 | -4 | 0 | nt | nt
CCN(CC)c1ccc(/C=N/NC(=O)CNC(=O)c2ccc3c(c2)OCCO3)cc1 | 47* | -4 | 42* | 0 | -1 | 54* | 47*
CN(C)C(=O)c1cccc(-c2ccc([C@H]3[C@@H](CO)N4CCCCN(C(=O)C5CCC5)C[C@@H]34)cc2)c1 | nt | nt | nt | nt | 4 | nt | nt
CN(C)CCCNc1cc(-c2ccccc2)nc2cc(-c3cccc(F)c3)nn12 | 78* | -7 | -1 | -8 | 0 | 78* | 61*
CCOC(=O)c1sc(C)c2c1NC1(CCCCC1)NC2=O | 32* | -2 | 3 | -1 | 0 | 110* | 104*
O=C(O)c1cccc(Nc2ncnc3ccccc23)c1 | 49* | -6 | 14 | -3 | -1 | 83* | 78*
COc1ccc(-c2ncccc2O)cc1 | 40* | -3 | 0 | 0 | 2 | 88* | 91*
O=C(O)c1cc2cc(OCc3ccccc3)ccc2[nH]1 | 39* | 8 | 4 | 0 | -1 | 129* | 97*
CCN(CC)CCN(Cc1cc2cc3c(cc2[nH]c1=O)OCO3)C(=S)NCc1ccco1 | 35* | 3 | 9 | -5 | nt | 6 | -1
CCC(=O)Nc1ccc2c(c1)C(=O)N(C)C[C@H](OC)[C@@H](C)CN(C(=O)Cc1ccccn1)[C@@H](C)CO2 | nt | nt | nt | nt | 1 | nt | nt
C[C@@H]1CN([C@@H](C)CO)C(=O)c2cc(NC(=O)Nc3ccc4c(c3)OCO4)ccc2O[C@@H](C)CCCCO[C@@H]1CN(C)S(=O)(=O)c1cn(C)cn1 | nt | nt | nt | nt | 1 | nt | nt
Cn1c(-c2cccs2)nc2ccccc21 | 59* | -2 | -4 | 2 | 0 | 11 | -4 | GDH-TPI DR=2.6*
CC(SCc1nc2sc3c(c2c(=O)[nH]1)CCCC3)C(=O)Nc1ccccn1 (configuration not stated) | 37* | nt | 6 | -1 | 0 | 127* | 92*
COc1ccc(S(=O)(=O)N(C)C[C@@H]2Oc3ccc(NC(=O)NC4CCCCC4)cc3CC(=O)N([C@@H](C)CO)C[C@@H]2C)cc1 | nt | nt | nt | nt | 4 | nt | nt
O=c1c2c(nc3c(-c4ccccc4)c[nH]n13)CCC2 | 43* | -5 | 10 | -2 | 15 | 59* | 38*
C[C@H](O)C#Cc1ccc2c(c1)O[C@H](CN(C)Cc1ccc(-c3ccccc3)cc1)[C@H](C)CN([C@@H](C)CO)S2(=O)=O | nt | nt | nt | nt | -1 | nt | nt
CNc1cccc(-c2cccc(O)c2)n1 | 18 | nt | -3 | -2 | 0 | nt | nt
COc1cc(OC)c2cc(C(=O)N/N=C/c3ccccc3O)[nH]c2c1 | 7 | -10 | 14 | 1 | -2 | nt | nt
CN1C(=O)c2cc(NC(=O)c3ccc(F)cc3)ccc2OC[C@H]2O[C@H](CC(=O)O)CC[C@@H]21 | nt | nt | nt | nt | 0 | nt | nt
SMILES | FBA Mtb inh | 3CLpro inhibitor | GDH-TPI counter-1 | FadD28 binding | Mtb BioA inh | Mtb FBA confirm | GDH-TPI counter-2 | others
N#CC12COC3(CCCCC3C1(C#N)C#N)OC2=N (configuration not stated) | 39* | -4 | 9 | 0 | nt | 75* | 61*
COc1ccc(-c2nnc(-c3ccc(N(C)C)cc3)o2)cc1 | 18 | 0 | 22 | 0 | -2 | nt | nt
COC(=O)C1=CN(Cc2ccc(OC)c(OC)c2)C=C(C(=O)OC)C1c1ccccc1F | 91* | 8 | 2 | -1 | 7 | 61* | 47*
COc1ccc2nc3oc(C(=O)NCCCOC(C)C)cc3cc2c1 | 111* | -2 | 13 | -4 | -2 | 7 | 2
COC(=O)c1ccc(C(=O)OC)c(NC(=S)N2CCCCC2C)c1 (configuration not stated) | 100* | 5 | 2 | -4 | nt | 60* | 59*
COc1ccccc1-c1c(C)oc2cc(OC(=O)c3ccco3)ccc2c1=O | 36* | -1 | 1 | -3 | 1 | 15 | 1 | GDH-TPI DR=4.5*
O=C(CNC(=O)c1cccc(Br)c1)N/N=C/c1ccc2c(c1)OCO2 | 33* | 5 | 11 | -1 | -3 | 141* | 106*
COc1cc2oc3ccc(C#Cc4ccc(N)cc4)cc3c(=O)c2cc1OC | 8 | nt | 24 | 0 | -1 | nt | nt
NS(=O)(=O)c1ccc(CCNC(=O)c2cc(-c3ccco3)nc3ccccc23)cc1 | 77* | nt | 19 | -3 | 0 | 75* | 73*
CCCn1nc2cc(C(=O)NCc3ccc(OC)cc3)ccc2c1OCC | 48* | 5 | 3 | -1 | -2 | 60* | 32*
CN1CCc2c(sc3c2c(=O)n(-c2cccc(Cl)c2)c2nncn32)C1 | 6 | -4 | 0 | -5 | 1 | nt | nt
Cc1cc(N2CCOCC2)nc2ccc(NC(=O)CCC(=O)N3CCCC(C)C3)cc12 (configuration not stated) | 54* | -5 | 15 | -2 | -1 | 114* | 84*
CN(C)c1ccc(NC(=O)Nc2ccc3c(c2)c(=O)n(C)n3Cc2ccc(Cl)cc2)cc1 | 7 | nt | 11 | -1 | 0 | nt | nt
Cn1/c(=N/N=C/c2ccc([N+](=O)[O-])cc2)sc2ccccc21 | nt | 6 | nt | nt | nt | nt | nt
Cc1noc(C)c1NC(=O)Nc1ccc2c(c1)C(=O)N([C@H](C)CO)C[C@@H](C)[C@H](CN(C)S(=O)(=O)c1ccccc1)OCCCC[C@H](C)O2 | nt | nt | nt | nt | 0 | nt | nt
Cc1ccc(-c2cc(C(=O)NCCCn3ccnc3)c3ccccc3n2)s1 | 110* | 2 | 9 | -3 | 3 | 154* | 125*
O=C1CC(C(=O)Nc2ccccc2)S/C(=N\N=C\c2ccco2)N1 (configuration not stated) | -4 | -3 | 29 | 0 | -1 | nt | nt
COc1ccc(-c2cc3ccccc3[nH]2)cc1 | 29* | 3 | 0 | -2 | -1 | 74* | 62*
COC(=O)Nc1nnc(-c2ccncc2)s1 | 108* | 3 | 19 | 0 | -2 | 59* | 56*
CN(C(=O)CSc1nc(N)c2c3c(sc2n1)CSC(C)(C)C3)c1ccccc1 | 31* | 5 | 3 | -1 | -1 | 61* | 49*
CCOC(=O)C1=C(CN2CCN(C(=O)c3ccco3)CC2)NC(=O)NC1c1ccc(Cl)cc1 (configuration not stated) | 0 | 4 | 1 | -2 | -1 | nt | nt
Cc1ccc2nc(-c3cccc(N)c3)oc2c1 | 93* | -6 | 13 | 1 | nt | 14 | 0 | GDH-TPI DR=0.95*
Cn1c(/C=C/c2ccccc2)nc2ccccc21 | 48* | 4 | 28 | -2 | nt | 199* | 168*

High-throughput results (PubChem BioAssay)
